Most compounds without a hit are left out; they make up all but 21% or so of the library.
Shiga inhibitor: inhibitors of Shiga toxin in Vero cells; Vero cells, Shiga toxin protein synthesis inhibition reporter; 290,000 tested, 9.2% active; AID 2315; inhibition, % at 38.7 µM; in the data active = inhibition mostly above about 28%, no sharp cut-off; inactive = mostly below about 43%; note: 0% is about no effect
Pf growth 48h: inhibits P. falciparum growth in the first generation, 48 h; P. falciparum luciferase growth in erythrocytes, 48 h; Potency, µM (titrated, usually from 28.7 µM), without a hit: top-dose activity change, negative = inhibition, actives largely listed as inhibitors; 310,000 tested, 5.9% active; note: potency is the fitted concentration of half-maximal effect; % is set by controls: 0 for no effect and ±100 for the full control effect
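First compound was added to culture medium, then infected red cells at 0.1% parasitemia and 2% hematocrit (final). After incubation at 37 C under 5% CO2, luciferase detection reagent was dispensed and light output recorded.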
CHX counter: counter-screen hit for Shiga toxin inhibitors, cycloheximide. 300,000 tested, 12% active. cell reporter, cycloheximide protein synthesis inhibition counterscreen. max response, %; in the data active = max response mostly above about 13%, no sharp cut-off; inactive = mostly below about 14%; note: read at 38.3 µM for the half of the compounds with a filed dose; 0% is about no effect
Pf growth 96h: P. falciparum growth inhibition at 96 hour, primary screen for plastid delayed-death inhibitors | P. falciparum luciferase reporter growth, 96 h | Potency, µM (top dose mostly 28.7 µM), for inactives: top-dose activity change, negative = inhibition, actives largely listed as inhibitors | 320,000 tested, 6.9% active; note: potency is the fitted concentration of half-maximal effect; % is set by controls: 0 for no effect and ±100 for the full control effect
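P. falciparum expressing integrated firefly luciferase grown in erythrocytes (2% hematocrit, 0.05% parasitemia final) with compounds for 96 hours at 37 C, 5% CO2. Growth inhibition read as loss of luminescence after adding luciferase detection reagent.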
Active calls of the source: *; i = inactive; ? = inconclusive; / = no result given; [ ] = remark or other dose. Unless noted, calls come from the whole dose curve; as a rule, active = well fitted inhibition curve with a large enough effect; inconclusive = small, poorly fitted or top-dose-only effect, or another doubt; inactive = no such curve, though single readings can be large or run the other way.

SMILES	Shiga inhibitor	Pf growth 48h	CHX counter	Pf growth 96h
CCOC(=O)c1c(CSC(=N)N)n(-c2ccccc2)c2cc(Br)c(OC(C)=O)cc12	-12.9	2.94µM*	-1.7	2.08µM*
CCOC(=O)C1=C(C)NC(=S)NC1c1ccc(OCC(=O)N2CCCCCC2)cc1 (stereo unspecified)	-4.3	?	-1.7	?
COC(=O)C1(C)NC(c2ccccc2C)C2C(=O)N(c3ccc(F)cc3)C(=O)C21 (stereo unspecified)	-9.8	-16.3%	-2.6	51.3%
COc1ccc(CNC(=O)c2c(C)oc3c2C(=O)c2ccccc2C3=O)cc1	-10.1	?	-1.1	3.29µM*
Cc1c(/C=C(\C#N)C(=O)NCc2ccccc2)cc(C#N)n1C	-6.2	-20.0%	-8.0	-0.4%
COc1cccc(C(=O)N=c2sc3cc(S(C)(=O)=O)ccc3n2C)c1	80.1*	98.7%	27.6*	13.1µM*
CCN(CC(=O)Nc1ccc(NC(C)=O)cc1)C(=O)c1cccnc1Sc1ccc(C)c(C)c1	/	?	/	1.5%
COC(=O)Cc1c(O)ccn(CCc2c[nH]c3ccccc23)c1=O	-1.2	16.0%	-5.4	30.6%
C=CCn1c(=N)n(CC(O)COc2ccccc2OC)c2ccccc21 (stereo unspecified)	2.6	/	-3.9	?
CSc1sc(-c2n[nH]c(=S)n2C)c2c1C=CCC2	-5.6	?	-2.8	5.86µM*
COc1ccccc1OCCCCOc1ccccc1F	75.5	26.5%	34.0*	34.1%
O=c1c2ccccc2c(C=NCCCN2CCOCC2)c(O)n1Cc1ccccc1	-18.6	10.4µM*	-3.5	-12.2%
CCN(CC)C1CCN(C(=O)c2cc(COc3ccccc3SC)on2)C1 (stereo unspecified)	-4.5	14.3%	-0.3	6.8%
CC(=O)Nc1ccc(SCCN2CCN(CC(C)C)CCC2=O)cc1	-4.6	/	-5.1	/
Cc1cc(C)cc(OCC(=O)NNC(=O)C2CCCO2)c1 (stereo unspecified)	27.8	41.2%	6.0	?
COc1cccc(C(=O)O/N=C(\N)CS(=O)(=O)c2ccccc2)c1	62.9*	112.3%	56.3*	27.7%
O=C(CCCN1CCC(n2c(=O)[nH]c3ccccc32)CC1)c1ccc(F)cc1	/	0.809µM*	/	10.4µM*
O=C(NCc1cccnc1)c1ccc(COc2ccc3c(c2)CCC3)o1	-5.4	?	5.3	/
COc1cc(-c2nnc(COC(=O)c3nn(CC(C)C)c(=O)c4ccccc34)o2)cc(OC)c1OC	/	20.4%	/	7.3%
O=C(CSc1nc2c(c(=O)[nH]1)CCCC2)Nc1ccc(Cl)cc1F	24.1	25.1%	5.3	/
CC(=O)Nc1ccc(OC(=O)c2ccccc2O)cc1	/	-2.7%	/	-8.1%
O=C(NNC(=S)NCC1CCCO1)c1cc(Br)ccc1Cl (stereo unspecified)	-7.2	?	6.0	4.7%
COC(=O)C1=C(C)N(CCCC(=O)O)C(=O)NC1c1ccc(-c2ccccc2)cc1 (stereo unspecified)	-14.7	-15.8%	-5.7	?
CC1CC(C)CN(C(=O)COC(=O)COc2ccccc2C#N)C1 (stereo unspecified)	/	20.5%	/	-14.8%
CCCCC(=O)Nc1nnc(SCC(=O)Nc2ccc(OC)cc2)s1	93.1*	1.3%	41.1*	34.1%
SMILES	Shiga inhibitor	Pf growth 48h	CHX counter	Pf growth 96h
CC(C)NC(=O)c1cc2c(s1)CCCC2	43.7*	32.6%	17.9*	36.5%
Cc1cccc(NS(=O)(=O)c2ccc(C)c(C(=O)NCC(c3ccco3)N3CCCCC3)c2)c1 (stereo unspecified)	/	13.1µM*	/	?
COC(=O)CSCC(=O)Nc1nnc(-c2ccccc2C)s1	15.2	?	1.7	-2.4%
Cc1oc2c(c1C(=O)NCc1cccnc1)C(=O)c1ccccc1C2=O	8.9	?	2.6	0.147µM*
COc1cc2ncnc(NCc3ccc(Cl)cc3)c2cc1OC	-5.1	?	0.0	-12.5%
CCOc1ccc2[nH]cc(C(=O)NCc3ccccc3)c(=O)c2c1	-4.9	8.8%	8.6	?
COc1ccc2nc(-n3c(C)ccc3C)sc2c1	77.4*	-5.3%	22.4*	/
COc1cc(SC)ccc1C(=O)N1CCCCCC1	-5.2	?	-1.1	24.2%
COc1ccc(/C=C2\Sc3ccc(C(=O)NCC4CCCO4)cc3N(C)C2=O)cc1 (stereo unspecified)	10.9	?	11.6*	?
CCCN1CCC(=O)N(CCSc2ccccc2)CC1	44.4*	241.8%	40.3*	440.7%
CN(C)Cc1cc(C(C)(C)c2cc(CN(C)C)c(O)c(CN(C)C)c2)cc(CN(C)C)c1O	-0.8	4.15µM*	1.3	/
C/C(=N\NC(=O)c1ccccc1)c1ccc2c(c1)OCO2	95.7*	/	51.4*	-16.8%
COC(=O)CNC(c1ccccc1)c1cc(Br)ccc1NS(=O)(=O)c1ccccc1 (stereo unspecified)	-11.0	14.7µM*	-0.4	3.6%
CCc1cc(=O)oc2c(C)c(OC(C)C(=O)NCCCn3ccnc3)ccc12 (stereo unspecified)	-1.3	-14.5%	-3.0	?
CN(CCOC(=O)c1ccco1)Cc1ccccc1	-4.8	/	1.2	?
ONC(=Nc1ccccc1)c1ccc(Cl)cc1	-4.4	15.1%	13.2	65.8%
O=c1c2ccccc2nc(SCc2ccccc2F)n1C1CCCC1	-0.5	12.4%	-3.0	-10.2%
COc1ccc(-c2csc3ncnc(N4CCN(Cc5ccccc5)CC4)c23)cc1	16.2	?	0.6	6.57µM*
NNc1nc2cccnc2n(CCNc2ncc(C(F)(F)F)cc2Cl)c1=O	-1.8	?	5.5	11.7µM*
Cc1cc(C)cc(OC(C)C(=O)Nc2ccc(S(=O)(=O)Nc3cc(C)nc(C)n3)cc2)c1 (stereo unspecified)	-1.6	1.4%	-2.1	13.1µM*
Fc1cccc(NC(=S)NCCc2ccccc2)c1	96.3*	12.2%	45.4*	222.3%
CCOC(=O)c1cnc2c(CC)cccc2c1NCCCN1CCOCC1	9.8	?	3.4	?
CCOc1ccc(-n2c(N)c(-c3nc4ccccc4n3C)c3nc4ccccc4nc32)cc1	-4.2	3.0%	-4.3	2.94µM*
Cc1c(C)n(CCCN(C)C)c2ncnc(Nc3ccc(F)cc3)c12	-3.1	14.1%	6.6	22.0%
Cc1cc(/C=C(\C#N)C(=O)N2CCOCC2)c(C)n1C1CCCC1	25.6	181.2%	26.4*	367.5%
Cc1cccc(OCC(=O)OC(C)CN2CCCCC2)c1 (stereo unspecified)	1.3	3.2%	1.3	?
O=C(O)c1cn(-c2ccc(F)cc2)c2cc(N3CCNCC3)c(F)cc2c1=O	/	?	/	3.38µM*
O=C(Nc1ccccc1N1CCCC1)C1CCN(S(=O)(=O)c2cccc(C(F)(F)F)c2)CC1	/	11.7µM*	/	10.4µM*
COc1ccc(-c2csc3ncnc(N4CCN(c5ccc(OC)cc5)CC4)c23)cc1	-4.2	?	1.2	13.1µM*

Screening results: PubChem, National Center for Advancing Translational Sciences (NCATS)
